Test results from PubChem BioAssay AID651710 (Broad Institute, 2012).
Hit rate of the full screen: of about 360,000 compounds, about 1,600 (0.44%) were called active. What follows is part of a selection rich in actives, with near analogues and random picks from the rest. A number with no mark means an inactive call.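 How the source made its calls: active means every replicate showing at least 50% inhibition; inconclusive means mean inhibition at least 50% but not in every replicate; inactive means the rest.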

Target: DNA repair protein RAD52 homolog (Homo sapiens) (UniProt P43351)
Sequence (P43351 whole entry, looked up): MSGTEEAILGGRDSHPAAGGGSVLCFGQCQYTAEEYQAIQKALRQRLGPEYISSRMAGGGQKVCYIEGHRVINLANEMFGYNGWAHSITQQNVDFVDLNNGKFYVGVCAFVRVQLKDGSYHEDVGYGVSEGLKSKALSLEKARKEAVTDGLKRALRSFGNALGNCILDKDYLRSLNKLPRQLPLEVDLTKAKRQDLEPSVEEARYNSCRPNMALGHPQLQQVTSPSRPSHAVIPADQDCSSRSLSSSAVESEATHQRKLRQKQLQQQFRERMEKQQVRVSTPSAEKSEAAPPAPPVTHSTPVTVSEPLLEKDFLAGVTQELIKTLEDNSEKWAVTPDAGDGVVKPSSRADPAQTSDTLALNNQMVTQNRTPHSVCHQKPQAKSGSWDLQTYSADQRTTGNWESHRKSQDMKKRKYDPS
Assay: blockers of RAD52 strand annealing activity – biochemical, FRET, single point, set 2, primary screen (AID 651710)
Conditions: recombinant RAD52 DNA annealing, FRET fluorescence; at 18.7 µM; active compounds read high

Which inhibition does the source give for `CC1=NNC(=O)C1CCC(=O)N/N=C\c1ccc(Cl)c(Cl)c1` (stereo not drawn) here?
The inhibition was -0.875%.

How did the inhibition turn out when `CC(=O)N(C)C[C@H]1[C@H](c2ccc(C3=CCCCC3)cc2)[C@H](CO)N1CC1CC1` was run?
The inhibition was 17.9%.

For `COc1ccc(NC(=O)C2Cc3c(-c4cccc(NC(C)=O)c4)ccnc3O2)cc1OC` (stereo not drawn), which inhibition is on record?
The inhibition was -0.756%.

How did the inhibition turn out when `CO[C@H]1CN(C)C(=O)c2ccc(NC(=O)Nc3ccccc3)cc2OC[C@@H](C)N(C(=O)CC2CC2)C[C@@H]1C` was run?
Its inhibition is 7.81%.

Which inhibition does the source give for `C[C@@H]1CN([C@H](C)CO)C(=O)c2cccc(NC(=O)Nc3ccc4c(c3)OCO4)c2O[C@H]1CN(C)S(=O)(=O)c1ccc(Cl)cc1` here?
The inhibition was -13.7%.

With `COc1ccc(NC(=O)Nc2ccc3c(c2)C(=O)N([C@@H](C)CO)C[C@@H](C)[C@H](CN(C)S(=O)(=O)c2cccs2)O3)cc1` as the compound, how does the inhibition read?
Its inhibition is -4.93%.

Which inhibition does the source give for `CCCNC(=O)C[C@@H]1CC[C@@H]2[C@H](COc3ccc(NC(=O)C4CCOCC4)cc3C(=O)N2C)O1` here?
The inhibition was 8.28%.

With `COc1cccc(NC(=O)N[C@H]2C=C[C@H](CC(=O)NCc3ccccn3)O[C@@H]2CO)c1` as the compound, how does the inhibition read?
Its inhibition is -25.9%.

Which inhibition does the source give for `O=C(C[C@@H]1CC[C@@H]2[C@H](COC[C@H](O)CN2S(=O)(=O)c2ccc(Cl)cc2)O1)N[C@@H]1CCN(Cc2ccccc2)C1` here?
The inhibition was 17.8%.

`Cc1cccc(N(C)C(=O)c2cc3c(=O)[nH]c4ccc(C)cc4c3s2)c1` was tested. Which inhibition did it give?
The inhibition was -6.65%.

With `CCCC#Cc1ccc([C@H]2[C@@H](CO)N3CCCCN(C(=O)c4ccc5c(c4)OCO5)C[C@@H]23)cc1` as the compound, how does the inhibition read?
The inhibition was -42.9%.

For `CCCN(C)C[C@@H]1Oc2ncc(-c3cccc(C(=O)N(C)C)c3)cc2C(=O)N([C@H](C)CO)C[C@@H]1C`, which inhibition is on record?
Its inhibition is -4.17%.

How did the inhibition turn out when `CO[C@@H]1CN(C)C(=O)c2cc(NC(=O)Nc3cc(F)ccc3F)ccc2OC[C@H](C)N(C)C[C@@H]1C` was run?
The inhibition was 22.6%.

`C[C@@H]1CN([C@H](C)CO)C(=O)c2cc(NS(=O)(=O)c3ccc(Cl)cc3)ccc2O[C@@H](C)CCCCO[C@H]1CN(C)Cc1ccccc1` was tested. Which inhibition did it give?
Its inhibition is 64.2% (active).

How did the inhibition turn out when `CN(C)C(=O)c1cccc(-c2cnc3c(NC=O)cc(-c4ccc(F)cc4)cn23)c1` was run?
The inhibition was -55.7%.

How did the inhibition turn out when `O=C(C[C@@H]1CC[C@H]2[C@@H](COC[C@H](O)CN2S(=O)(=O)c2ccccc2)O1)NCCN1CCCC1` was run?
The inhibition was 8.64%.

`COC1=C(N2CCOCC2)C(=O)c2ccccc2C1=O` was tested. Which inhibition did it give?
Its inhibition is 96.8% (active).

Which inhibition does the source give for `O=C(CN1CCOCC1)N1CC(=O)N2[C@H](C1)[C@H](c1ccc(/C=C/c3ccccc3)cc1)[C@@H]2CO` here?
Its inhibition is -3.93%.

How did the inhibition turn out when `CCS(=O)(=O)N1CCC2(CC1)CN[C@H](CO)c1c2c2ccc(OC)cc2n1C` was run?
The inhibition was 5.49%.

Which inhibition does the source give for `COc1ccc(CN(C)C[C@@H]2OCCCC[C@@H](C)Oc3ccc(NS(=O)(=O)c4ccc(C)cc4)cc3C(=O)N([C@@H](C)CO)C[C@H]2C)cc1` here?
The inhibition was 21%.

Which inhibition does the source give for `C[C@@H]1CN([C@@H](C)CO)C(=O)c2cc(NC(=O)Nc3ccc4c(c3)OCO4)ccc2O[C@@H](C)CCCCO[C@@H]1CN(C)Cc1ccccc1` here?
Its inhibition is -6.98%.

How did the inhibition turn out when `CN(C)C(=O)c1cccc(-c2cnc3c(NC=O)cc(-c4ccc(C(=O)N5CCOCC5)cc4)cn23)c1` was run?
The inhibition was -29%.

With `O=C(C1CCCC1)N1CCCCN2[C@@H](CO)[C@H](c3ccc(-c4cccc(F)c4)cc3)[C@@H]2C1` as the compound, how does the inhibition read?
The inhibition was 44.8%.

Which inhibition does the source give for `CC(=O)Nc1cc(-c2ccc(N3CCN(C)CC3)cc2)cn2c(-c3ccc(F)cc3)cnc12` here?
Its inhibition is 18%.

Which inhibition does the source give for `Cc1noc(C)c1NC(=O)Nc1cccc2c1O[C@@H](CN(C)C(=O)Nc1ccc(C(F)(F)F)cc1)[C@@H](C)CN([C@@H](C)CO)C2=O` here?
The inhibition was -2.22%.

For `O=C1c2ccccc2-c2ncnc3c(N4CCOCC4)cc(N4CCOCC4)c1c23`, which inhibition is on record?
Its inhibition is 3.29%.

With `COc1ccc(NC(=O)Nc2ccc3c(c2)[C@@H]2C[C@H](CC(=O)N4CCCCC4)O[C@H](CO)[C@@H]2O3)cc1` as the compound, how does the inhibition read?
The inhibition was -6.62%.

`COc1cccc2sc(N(CCCN(C)C)C(=O)C(c3ccccc3)c3ccccc3)nc12` was tested. Which inhibition did it give?
The inhibition was 56.2% (active).

How did the inhibition turn out when `Cc1c(CCO)sc[n+]1CC(=O)OC12CC3CC(CC(C3)C1)C2` was run?
Its inhibition is 9.07%.

Which inhibition does the source give for `CSc1ccccc1NC(=O)COC(=O)CCCOc1ccc(C)cc1` here?
Its inhibition is -13.4%.

`CN1C(=O)c2cc(NC(=O)C3CCOCC3)ccc2OC[C@@H]2O[C@H](CC(=O)NCc3ccccc3F)CC[C@H]21` was tested. Which inhibition did it give?
The inhibition was -6.2%.

For `CC(=O)c1cccc(-c2cnc3c(NC=O)cc(-c4ccc(N(C)C)cc4)cn23)c1`, which inhibition is on record?
The inhibition was -47.5%.

With `CCN(CC)CCC(c1cc(OC)c(OC)c(OC)c1)c1c(OC)cc(OC)c2c(-c3ccccc3)cc(=O)oc12` (stereo not drawn) as the compound, how does the inhibition read?
Its inhibition is 46.3%.

`Clc1ccccc1Nc1nc(NCc2cccs2)nc2ccsc12` was tested. Which inhibition did it give?
The inhibition was -19.9%.

Which inhibition does the source give for `Cc1c(C)n(Cc2ccc(Cl)cc2)c2ccc(C(=O)NCCCN3CCOCC3)cc12` here?
The inhibition was -12.7%.

With `COc1ccc2c3c(n(C)c2c1)[C@@H](CO)NCC31CCN(CC2CC2)CC1` as the compound, how does the inhibition read?
The inhibition was 55.9% (active).

For `C[C@H](CO)N1C[C@H](C)[C@@H](CN(C)Cc2ccc(Cl)c(Cl)c2)Oc2ccc(NC(=O)Cn3cnnn3)cc2CC1=O`, which inhibition is on record?
The inhibition was 5.4%.

How did the inhibition turn out when `CCN(CC)CCC(c1ccc2c(c1)OCO2)c1c(OC)cc(OC)c2c(-c3ccccc3)cc(=O)oc12` (stereo not drawn) was run?
Its inhibition is 54.9% (active).

How did the inhibition turn out when `COc1cccc2sc3cc(NCC[C@@H]4CCCN4C)ccc3c(=O)c12` was run?
Its inhibition is -48.1%.

How did the inhibition turn out when `CC(C)NC(=O)N(C)C[C@H]1OCCCC[C@H](C)Oc2ccc(NC(=O)Nc3ccc(C(F)(F)F)cc3)cc2C(=O)N([C@H](C)CO)C[C@@H]1C` was run?
Its inhibition is -13.2%.

Which inhibition does the source give for `C=Cn1cc[n+](CC(=O)c2ccc(OC)c(OC)c2)c1` here?
Its inhibition is 98% (active).

`CCS(=O)(=O)N1CCC(N2CCN(c3ccccc3)CC2)CC1` was tested. Which inhibition did it give?
The inhibition was -13%.

For `CCN(CC(=O)Nc1ccc(NC(C)=O)cc1)C(=O)C1CC(=O)N(c2ccc3c(c2)OCCO3)C1` (stereo not drawn), which inhibition is on record?
Its inhibition is 74.7% (active).
